The nature of test [1]: ATG_GRE_CIS: Attagene CIS-FACTORIAL HepG2 Assay for human Glucocorticoid Response Elements (GRE) (AID 2282947). As to conditions: HepG2 GRE cis-reporter, Attagene multiplex mRNA; actives raise or lower the signal. In outline: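 Multiplexed cis-reporter mRNA induction, HepG2, 24 h post-dose. RT-PCR, FAM-labelled, HpaI-digested amplicons by CE. Bidirectional fit vs DMSO.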
Test [2] can be described thus: ATG_ISRE_CIS: Attagene CIS-FACTORIAL HepG2 Assay for human Interferon Regulatory Factor 1 (IRF1) binding to an Interferon-Stimulated Response Element (ISRE) (AID 2282948). The note with it: HepG2 ISRE cis-reporter (Attagene), mRNA transcription readout; actives raise or lower the signal. In outline: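 Uses HepG2 liver cells transfected with cis-regulated reporters and measures mRNA 24 h post-dosing through RT-PCR, primer-extension labelling and capillary electrophoresis, with DMSO as negative control.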

Test [3] in a line: ATG_M_32_CIS: Attagene CIS-FACTORIAL HepG2 Assay for M32 Transcription Factor (Internal Marker) (AID 2282949).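 Also: background control marker of the multiplexed CIS panel rather than a real target.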 As to conditions: HepG2 Attagene cis-factorial M32 reporter, mRNA; actives raise or lower the signal. In outline: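 Using DMSO as baseline, bidirectional curve fits were applied to reporter mRNA signals. These came from transiently transfected HepG2 cells exposed for 24 h, with RNA analysed by RT-PCR, FAM primer extension, HpaI digestion and CE.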

The target in test [4] is Hypoxia-inducible factor 1-alpha (Homo sapiens) (UniProt Q16665). The test is described as follows: ATG_HIF1a_CIS: Attagene CIS-FACTORIAL HepG2 Assay for human Hypoxia Inducible Factor 1 (HIF1A) (AID 2282951). The note with it: HepG2 Attagene cis-factorial HIF1a reporter transcription; actives raise or lower the signal. In outline:
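Activity is fitted in both directions relative to DMSO. Reporter transcripts are read by RT-PCR, fluorescent primer extension and capillary electrophoresis after 24 h chemical treatment. The cells are HepG2 carrying transiently transfected cis-element-driven reporter units responding to endogenous factors.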

Test [5] addresses Hepatocyte nuclear factor 6 (Homo sapiens) (UniProt Q9UBC0). The experiment in a line: ATG_HNF6_CIS: Attagene CIS-FACTORIAL HepG2 Assay for human Hepatocyte Nuclear Factor 6 (HNF6) (AID 2282952). As to conditions: HepG2 Attagene cis-factorial HNF6 reporter transcription; actives raise or lower the signal. In outline: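 Endogenous transcription factor activity in human HepG2 liver cells was captured through cis-regulated reporter constructs. After 24 h treatment, reporter mRNA was measured by RT-PCR with capillary electrophoresis, and activity was fitted in both directions relative to DMSO.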

The target in test [6] is Heat shock factor protein 1 (Homo sapiens) (UniProt Q00613). The experiment in a line: ATG_HSE_CIS: Attagene CIS-FACTORIAL HepG2 Assay for human Heat Shock Transcription Factor 1 (HSE) (AID 2282953). The note with it: HepG2 HSE cis-reporter, Attagene RNA transcription; actives raise or lower the signal. In outline:
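Endogenous transcription factor activity in transiently transfected HepG2, read as reporter mRNA by RT-PCR with fluorescent capillary electrophoresis after 24 h. Gain or loss of signal fitted versus DMSO baseline.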

The nature of test [7]: ATG_MRE_CIS: Attagene CIS-FACTORIAL HepG2 Assay for human Metal Responsive Element (MRE) (AID 2282954). As to conditions: HepG2 MRE cis-reporter transcription, Attagene multiplex; actives raise or lower the signal. In outline:
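Multiplexed cis-reporter assay in human HepG2 liver cells, 24 h incubation with test chemical. Reporter transcripts measured by RT-PCR and capillary electrophoresis; values from bidirectional curve fitting versus DMSO.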

Test [8] in a line: ATG_PBREM_CIS: Attagene CIS-FACTORIAL HepG2 Assay for human Phenobarbital-responsive Enhancer Module (PBREM) (AID 2282955). The note with it: HepG2 PBREM cis-reporter, Attagene multiplexed transcription; actives raise or lower the signal. In outline: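 Endogenous transcription factor activity was read from reporter transcripts in transiently transfected human HepG2 liver cells after 24 h dosing. RT-PCR products were fluorescently labelled, HpaI-cut and sized by capillary electrophoresis; activity fitted bidirectionally against DMSO baseline.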

Test [9] addresses Paired box protein Pax-6 (Homo sapiens) (UniProt P26367). The experiment in a line: ATG_Pax6_CIS: Attagene CIS-FACTORIAL HepG2 Assay for human Paired Box 6 (PAX6) (AID 2282956). As to conditions: HepG2 CIS-FACTORIAL PAX6 reporter transcription, RNA readout; actives raise or lower the signal. In outline:
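DMSO-referenced bidirectional fits of reporter mRNA fluorescence; HepG2 with transient cis-promoter MRTUs, 24 h post-dose, RT-PCR plus capillary electrophoresis detection.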

Test [10] in a line: ATG_M_06_CIS: Attagene CIS-FACTORIAL HepG2 Assay for M06 Transcription Factor (Internal Marker) (AID 2282950). The note with it: HepG2 Attagene CIS-FACTORIAL M06 internal marker reporter; actives raise or lower the signal. In outline:
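Serves as a background control readout. Transfected HepG2 exposed to compounds for 24 h, then reporter transcripts quantified by fluorescent RT-PCR and capillary electrophoresis. Both directions fitted against DMSO baseline.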

The values below come from PubChem BioAssay (EPA / NIEHS).

The source made the active and inactive calls. The calls were made as follows: active = hit-call score of the fitted dose curve at least 0.9, where 1 is the maximum; inactive = score below 0.9.

Chain of Paired box protein Pax-6 (Homo sapiens) (P26367 whole entry, looked up): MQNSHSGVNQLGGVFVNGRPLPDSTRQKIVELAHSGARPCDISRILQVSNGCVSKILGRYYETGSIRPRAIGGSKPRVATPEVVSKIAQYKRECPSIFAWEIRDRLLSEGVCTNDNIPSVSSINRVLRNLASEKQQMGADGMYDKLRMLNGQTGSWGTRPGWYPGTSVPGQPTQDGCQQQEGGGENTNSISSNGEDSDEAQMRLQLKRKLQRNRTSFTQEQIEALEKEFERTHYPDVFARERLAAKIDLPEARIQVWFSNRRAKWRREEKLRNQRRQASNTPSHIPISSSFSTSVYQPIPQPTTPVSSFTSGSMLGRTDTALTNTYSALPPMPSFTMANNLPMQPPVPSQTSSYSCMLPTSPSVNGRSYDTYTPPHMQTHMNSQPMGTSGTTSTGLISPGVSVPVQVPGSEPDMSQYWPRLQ
Chain of Hypoxia-inducible factor 1-alpha (Homo sapiens) (Q16665 whole entry, looked up): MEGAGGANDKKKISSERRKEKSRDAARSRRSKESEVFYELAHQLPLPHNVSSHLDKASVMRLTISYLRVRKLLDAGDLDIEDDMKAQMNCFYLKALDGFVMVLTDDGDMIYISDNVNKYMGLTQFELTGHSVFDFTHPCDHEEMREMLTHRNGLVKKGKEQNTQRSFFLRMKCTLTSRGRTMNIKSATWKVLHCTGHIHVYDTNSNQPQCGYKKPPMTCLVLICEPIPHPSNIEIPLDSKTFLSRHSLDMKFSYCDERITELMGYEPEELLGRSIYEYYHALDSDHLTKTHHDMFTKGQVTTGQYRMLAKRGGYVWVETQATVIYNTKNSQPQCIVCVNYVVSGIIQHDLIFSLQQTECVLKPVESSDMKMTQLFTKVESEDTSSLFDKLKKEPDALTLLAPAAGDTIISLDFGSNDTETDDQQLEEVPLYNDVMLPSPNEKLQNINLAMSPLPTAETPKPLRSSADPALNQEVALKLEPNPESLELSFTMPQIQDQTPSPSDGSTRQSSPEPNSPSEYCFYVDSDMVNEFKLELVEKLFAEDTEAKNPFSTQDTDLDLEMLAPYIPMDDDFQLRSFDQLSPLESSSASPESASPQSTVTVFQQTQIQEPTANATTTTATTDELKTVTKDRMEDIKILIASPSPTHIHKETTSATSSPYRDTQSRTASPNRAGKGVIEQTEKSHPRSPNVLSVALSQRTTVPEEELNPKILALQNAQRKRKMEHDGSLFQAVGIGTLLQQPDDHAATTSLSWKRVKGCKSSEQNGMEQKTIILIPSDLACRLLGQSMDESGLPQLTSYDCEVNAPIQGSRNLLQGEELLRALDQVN
Chain of Hepatocyte nuclear factor 6 (Homo sapiens) (Q9UBC0 whole entry, looked up): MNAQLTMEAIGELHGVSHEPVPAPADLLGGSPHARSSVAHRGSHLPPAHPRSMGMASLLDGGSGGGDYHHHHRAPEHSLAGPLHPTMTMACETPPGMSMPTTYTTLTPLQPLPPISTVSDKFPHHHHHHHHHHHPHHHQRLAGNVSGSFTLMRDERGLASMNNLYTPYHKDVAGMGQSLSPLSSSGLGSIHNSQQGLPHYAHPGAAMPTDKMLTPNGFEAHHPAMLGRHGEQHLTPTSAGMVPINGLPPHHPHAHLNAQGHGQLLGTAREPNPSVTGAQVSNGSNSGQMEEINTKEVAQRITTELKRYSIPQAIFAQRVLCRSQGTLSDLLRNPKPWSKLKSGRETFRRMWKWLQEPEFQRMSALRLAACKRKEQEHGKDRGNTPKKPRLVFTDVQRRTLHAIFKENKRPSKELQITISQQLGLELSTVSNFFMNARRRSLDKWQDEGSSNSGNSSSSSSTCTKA
Chain of Heat shock factor protein 1 (Homo sapiens) (Q00613 whole entry, looked up): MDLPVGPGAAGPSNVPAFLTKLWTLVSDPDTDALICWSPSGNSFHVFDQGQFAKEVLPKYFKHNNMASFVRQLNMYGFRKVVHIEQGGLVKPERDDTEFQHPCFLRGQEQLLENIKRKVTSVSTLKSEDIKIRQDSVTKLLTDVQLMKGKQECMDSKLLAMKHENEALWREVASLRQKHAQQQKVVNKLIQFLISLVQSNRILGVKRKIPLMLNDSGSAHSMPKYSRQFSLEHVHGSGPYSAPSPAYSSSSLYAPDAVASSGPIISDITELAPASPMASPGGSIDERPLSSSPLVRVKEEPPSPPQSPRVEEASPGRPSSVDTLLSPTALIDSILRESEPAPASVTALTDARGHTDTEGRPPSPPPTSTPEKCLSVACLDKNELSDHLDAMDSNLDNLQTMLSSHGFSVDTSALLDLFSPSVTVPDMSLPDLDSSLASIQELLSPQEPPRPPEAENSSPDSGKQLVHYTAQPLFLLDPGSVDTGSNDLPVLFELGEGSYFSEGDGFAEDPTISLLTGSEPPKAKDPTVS

Take `CCCSP(=O)(OCC)SCCC`: the compound was called inactive in [1], in test [2], in [3], in [4], in test [5] and in test [6]. Also, the call in test [7], in test [8] and in test [9] was inactive.

Turning to `CCc1cccc(CC)c1N(COC)C(=O)CCl`, the call in test [1], in [2], in test [3], in test [10], in [4] and in test [5] was inactive. In addition, the call in test [6], in test [7], in test [8] and in test [9] was inactive.

Turning to `N#CSCSC#N`, the compound was classed as inactive in test [1], in [2], in [3], in test [4], in [5] and in test [6]. The outcome in [7] and in test [8] was inactive.

With `COP(=O)(OC)SCn1c(=O)oc2cc(Cl)cnc21`, the compound was classed as inactive in [1], in test [2], in [3], in [4], in test [5] and in [6]. The compound was called inactive in [7] and in [8].

For the compound `CCOC(=O)COc1cc(-c2nn(C)c(OC(F)F)c2Cl)c(F)cc1Cl`, the call in test [1], in test [2], in test [3], in [4], in [5] and in test [7] was inactive. Further, the result in test [8] was inactive.

One may read the AC50 as the concentration at which the activity in the assay is half-maximal. With `CCC(CC)Nc1c([N+](=O)[O-])cc(C)c(C)c1[N+](=O)[O-]`, the result in test [1], in [3], in [4], in [5], in [6] and in [8] was inactive. Also, the half-maximal activity concentration (AC50) in test [7] was 28.9 µM (active).

On to `CCOP(=S)(Oc1cnc(C(C)(C)C)nc1)OC(C)C` (stereo not given), for which the result in [1], in test [3], in test [10], in [4], in test [5] and in test [9] was inactive. Besides, the concentration at half-maximal activity (AC50) in [7] was 65.3 µM (active); in test [8], 21.2 µM (active).

As to `CSc1nnc(C(C)(C)C)c(=O)n1N`, the outcome in test [1], in test [3], in test [4], in [5], in test [6] and in test [7] was inactive. The result in test [8] was inactive.

Regarding `CSC1=N[C@@](C)(c2ccccc2)C(=O)N1Nc1ccccc1`, the compound was called inactive in test [1], in test [3], in [10], in test [4], in [5] and in [6]. In test [9], the call was inactive. Also, the AC50 was 50 µM (active) in test [7] and 21.7 µM (active) in test [8].

Regarding `CCOP(=S)(OCC)Oc1ccc([N+](=O)[O-])cc1`, the compound was called inactive in test [1], in test [3], in test [4], in test [5], in test [6] and in [8]. Also, the AC50 in [7] is 50 µM (active).

Regarding `C=C(C)[C@H]1Cc2c(ccc3c2O[C@@H]2COc4cc(OC)c(OC)cc4[C@@H]2C3=O)O1`, the compound was called inactive in [1], in [3], in [5] and in test [6]. Besides, the AC50 in test [4] was 0.0274 µM (active); in test [7], 0.0899 µM (active); in [8], 0.0505 µM (active).

For `COP(=O)(OC)OC(Br)C(Cl)(Cl)Br` (stereo not given), the compound was called inactive in [1], in test [3], in test [10], in test [4], in [5] and in [6]. Further, the compound was called inactive in test [7] and in test [8].

For the compound `CNC(=O)ON=C(C)SC`, the outcome in test [1], in test [3], in [4], in [5], in test [6] and in [7] was inactive.

With `CCC(=NOC/C=C/Cl)C1=C(O)CC(C2CCOCC2)CC1=O` (stereo not given), the compound was classed as inactive in [1], in test [2], in [3], in test [4], in test [5] and in test [6]. In addition, the compound was called inactive in test [7] and in test [8].

Take `CCNc1nc(Cl)nc(NC(C)(C)C#N)n1`: the compound was classed as inactive in [1], in test [3], in [10], in test [4], in [5] and in test [7]. Besides, the outcome in test [8] was inactive.

As for `CCCOCC(=Nc1ccc(Cl)cc1C(F)(F)F)n1ccnc1`, the call in test [1], in [2], in test [3], in test [10], in test [4] and in test [5] was inactive. The compound was classed as inactive in test [6], in test [7], in test [8] and in test [9].

For the compound `COP(=O)(NC(C)=O)SC` (stereo not given), the result in [1], in test [2], in test [3], in test [10], in test [4] and in [5] was inactive. Besides, the outcome in test [6], in test [7] and in [8] was inactive.
